# Results as given in publication PMC4336329 (PLoS ONE, 2015).
# In all, about 310,000 compounds went through this assay and about 14,000 (4.5%) showed an effect of 50% or more. Effects have a minus sign here. What follows is part of a selection rich in strong results, with near analogues and random picks from the rest.
# Target: human ether-à-go-go-related gene (hERG) potassium channel (human, UniProt Q12809)
# Assay: primary screen, population patch clamp on CHO cells stably expressing hERG; higher = less effect of the substance
# 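Note: peak tail current of the secondary pulse compared with the same well before compound.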
# Sequence of human ether-à-go-go-related gene (hERG) potassium channel (Q12809 whole entry, looked up): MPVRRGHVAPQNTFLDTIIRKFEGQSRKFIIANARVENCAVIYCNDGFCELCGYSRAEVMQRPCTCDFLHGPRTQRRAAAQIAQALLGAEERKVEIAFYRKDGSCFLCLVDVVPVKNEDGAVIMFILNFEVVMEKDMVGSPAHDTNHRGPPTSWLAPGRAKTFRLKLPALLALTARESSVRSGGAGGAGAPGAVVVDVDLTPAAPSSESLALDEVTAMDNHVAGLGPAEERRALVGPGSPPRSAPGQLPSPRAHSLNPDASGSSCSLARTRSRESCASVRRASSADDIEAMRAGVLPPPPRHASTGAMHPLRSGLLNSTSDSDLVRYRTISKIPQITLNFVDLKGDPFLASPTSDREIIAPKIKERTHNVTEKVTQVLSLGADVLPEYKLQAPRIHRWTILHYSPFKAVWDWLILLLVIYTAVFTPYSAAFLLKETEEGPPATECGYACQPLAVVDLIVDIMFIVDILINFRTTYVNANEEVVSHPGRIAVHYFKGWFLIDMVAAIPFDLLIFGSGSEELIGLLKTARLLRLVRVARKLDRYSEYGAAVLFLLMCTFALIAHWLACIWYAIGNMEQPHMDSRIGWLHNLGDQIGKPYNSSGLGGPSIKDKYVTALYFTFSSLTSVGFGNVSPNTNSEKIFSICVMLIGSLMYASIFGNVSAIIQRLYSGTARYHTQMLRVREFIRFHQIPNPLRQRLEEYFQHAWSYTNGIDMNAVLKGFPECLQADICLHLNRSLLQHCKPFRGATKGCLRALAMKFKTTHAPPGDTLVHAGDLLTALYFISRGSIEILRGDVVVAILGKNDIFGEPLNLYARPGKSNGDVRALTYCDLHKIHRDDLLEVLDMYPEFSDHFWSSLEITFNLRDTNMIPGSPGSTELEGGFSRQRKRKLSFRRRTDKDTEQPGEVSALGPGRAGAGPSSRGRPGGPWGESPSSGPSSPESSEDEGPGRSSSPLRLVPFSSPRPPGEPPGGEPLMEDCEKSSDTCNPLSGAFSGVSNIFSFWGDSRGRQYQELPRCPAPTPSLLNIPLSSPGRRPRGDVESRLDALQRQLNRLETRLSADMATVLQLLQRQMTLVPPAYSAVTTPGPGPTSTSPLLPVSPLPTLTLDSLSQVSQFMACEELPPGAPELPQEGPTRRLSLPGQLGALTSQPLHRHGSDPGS
row,SMILES,"hERG current change (%, negative = inhibition) at 10uM"
1,COc1cc(C(=O)Nc2nccs2)cc(OC)c1OC,3.55%
2,CN(C)S(=O)(=O)c1cccc(NC(=O)COC(=O)C2CCN(C(=O)c3ccc(F)cc3)CC2)c1,-50.8%
3,CCC(C)(C)n1nnnc1C(C(C)C)N1CCSCC1 (stereo not drawn),-61.6%
4,CCOc1ccc(CN2CCN(CC(O)Cn3c4ccccc4c4ccccc43)CC2)cc1 (stereo not drawn),-70.9%
5,CSCCC(NC(=O)COc1ccccc1)C(=O)N(C)Cc1cccc(F)c1 (stereo not drawn),-37.9%
6,Cc1cccc(C)c1NC(=O)CNC(=O)C(NC(=O)c1ccc(C(C)(C)C)cc1)C(C)C (stereo not drawn),14.4%
7,CCOC(=O)c1sc2nc(CSc3ccccc3)[nH]c(=O)c2c1C,3.8%
8,CC1=C(C(=O)Nc2ccccn2)C(c2ccccc2Cl)NC(=S)N1 (stereo not drawn),10.1%
9,CCc1ccc(CN2CCC(C(=O)Nc3ccc(Oc4ccccc4)nc3)CC2)o1,-58.9%
10,OCCC1CN(Cc2ccn[nH]2)CCN1Cc1ccc(F)c(F)c1 (stereo not drawn),9.54%
11,O=C(c1ccc(Cl)cc1Cl)c1ncc(C(F)(F)F)cc1Cl,-10.1%
12,O=C(NNC(=S)NCc1ccc(Cl)cc1)c1ccc2c(c1)OCO2,6.73%
13,CN1CCN(CCC(=O)Nc2ccc(C3CCCC3)cc2)CC1.Cl,-55.1%
14,O=C(Nc1cccc(O)c1)c1cc(-c2ccc3c(c2)OCO3)on1,11.3%
15,CCOC(C[n+]1c(-c2ccccc2)cc(C)cc1-c1ccccc1)OCC.[O-][Cl+3]([O-])([O-])[O-],3.9%
16,O=c1cc(N2CCCCC2)c(-c2ccccc2)nn1Cc1cccc(Cl)c1,0.996%
17,CCOC(=O)c1c(C)[nH]c(C)c1S(=O)(=O)N1CCN(C(=O)c2ccco2)CC1,16.5%
18,CCOC(=O)C1(Cc2cccc(Cl)c2)CCCN(C(=O)c2cccc(C)n2)C1 (stereo not drawn),-1.76%
19,CN1C(C(=O)NCC2CC2)CC2Cn3c(nc4cc(Cl)c(Cl)cc43)C21 (stereo not drawn),-34.3%
20,Cc1ccc(C(=O)c2cc3c(cc2N)OCCO3)cc1,-11.4%
21,O=C(CN(C(=O)c1csnn1)c1cccc(F)c1)NCc1ccc2c(c1)OCO2,-7.22%
22,COc1cccc(CN(C)C(=O)c2cc(COc3ccc(-n4cncn4)cc3)on2)c1,-79.9%
23,COc1cc(-c2[nH]ncc2CN2CCN(Cc3cccs3)CC2)cc(OC)c1OC,-50.3%
24,COc1cc(CN2CCCC(CCC(=O)NCc3ccc(C)o3)C2)cc2c1OCO2 (stereo not drawn),-59.9%
25,CCc1ccc2c(CN(C)Cc3ccc(OC(F)F)c(OC)c3)cc(=O)oc2c1,-72.5%
26,Cc1cc(CNC(=O)c2ccc(C)c([N+](=O)[O-])c2)c2ccccc2n1,8.05%
27,O=C(NCc1ccccc1)c1onc(CSc2ccc(F)cc2)c1C(=O)NCCCN1CCOCC1,-73.9%

row,SMILES,"hERG current change (%, negative = inhibition) at 10uM"
1,O=C(COC(=O)CNS(=O)(=O)c1ccc(F)c(F)c1F)NC1CCCC1,4.16%
2,NS(=O)(=O)c1ccc(CCNC(=O)COC(=O)CCSc2ccc(Cl)cc2)cc1,-18.5%
3,CC1CCCC(C)N1CC(O)COCC1COc2ccccc2O1.Cl (stereo not drawn),-15.8%
4,COc1ccc2c(c1)C=C(CN1CCN(C3CCCC3)C(CCO)C1)CO2 (stereo not drawn),-68.2%
5,CN(C)C=O.Oc1cccc2c(NC(=S)Nc3ccc(OC(F)F)cc3)cccc12,-49.5%
6,O=Cc1cn(CCOc2ccccc2)c2ccccc12,4.98%
7,CN(C)c1ccc(NC(=S)c2ccc3ccccc3n2)cc1,12.2%
8,CC(=O)Nc1ccc(S(=O)(=O)Nc2cc(-c3ccccc3)nn2C)cc1,18.5%
9,CCN(CC(=O)Nc1ccc(NC(C)=O)cc1)C(=O)CC1OC(=O)c2ccccc21 (stereo not drawn),5.6%
10,CCOC(=O)C1CCN(C(=O)COc2ccc(Cl)cc2Cl)CC1,-40.7%
11,O=c1[nH]c(=S)n(CCC2=CCCCC2)c(O)c1/C=N/Nc1ccccc1,-7.83%
12,COc1cc(NS(=O)(=O)c2ccc(NC(=S)NC(=O)c3ccc(F)cc3)cc2)nc(OC)n1,3.73%
13,Cc1c(C(=O)N(Cc2ccccc2)C2CCS(=O)(=O)C2)oc2ccccc12 (stereo not drawn),-38.5%
14,Cc1nc2ccccc2c(=O)n1-c1ccc(NS(=O)(=O)c2ccccc2)cc1,-26.5%
15,Cc1ccc(CN2CCC(C(=O)Nc3cccc(-c4cccc(F)c4)c3)CC2)o1,-69.1%
16,COCCNc1nnc(SC(C)C(=O)Nc2c(C)n(C)n(-c3ccccc3)c2=O)s1 (stereo not drawn),11.8%
17,O=C(O)c1cccc(Nc2ncnc3ccc(Br)cc23)c1,-1.55%
18,Cc1oc(-c2ccc(Cl)cc2)nc1CN1CCC(C(=O)NCCCN2CCOCC2)CC1,-26.5%
19,Cc1cc(NC(=O)c2cccs2)ncc1NC(=O)C(C)(C)C,9.59%
20,CCN(CCNC(=O)C1CCN(S(C)(=O)=O)CC1)c1ccccc1,-1.8%
21,O=c1[nH]c(C2CCN(S(=O)(=O)c3ccccc3)CC2)nc2c1nnn2Cc1c(F)cccc1Cl,-2.84%
22,Cc1cc(C(=O)Nc2nc3c(s2)CCCC3)no1,-16.8%
23,Cc1ccccc1C(=O)NNc1ccc([N+](=O)[O-])cc1,-17.3%
24,O=C1NCN(c2ccccc2)C12CCN(c1nnnn1-c1ccccc1)CC2,-11.7%
25,O=C1CC2(CCN(C(=O)COc3ccc(Cl)cc3)CC2)Oc2ccccc21,-85.8%
26,Fc1ccccc1-c1nc(N2CCCCC2)c2ccccc2n1,-1.61%
27,COc1ccc(-c2nc(CN3CCN(c4ncccn4)CC3)c(C)o2)cc1C,-21.1%
